Source: PubChem BioAssay
Rows were chosen to be rich in hits. Some 2.2% of all compounds tested hit in one or more screens of this group.
LGR2 inh: blocks bursicon-induced cAMP signaling via Drosophila LGR2; inhibition, % at 9.99 µM; HEK293 LGR2, CRE-luciferase, bursicon-stimulated, 4 h; AID 720647; hit rate 0.35% among 380,000;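 active means drop in luminescence signal, shown as inhibition above about 50% in the replicate tests, limit read from the data, passing the limit was not always enough; inconclusive means probably only some replicates passing the limit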;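 further: agonist challenge used bursicon conditioned medium at about half maximal strength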
PAX8 reporter: PAX8 transcriptional activity inhibition. RMG-I TPO-luciferase reporter, SteadyGlo, 24 h. inhibition, % at 12.6 µM. AID 652154. hit rate 1.2% among 360,000;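 active means mean replicate inhibition at least 60% with every replicate also reaching 60%; inconclusive means only one of the two criteria is met; inactive means mean below 60% and not all replicates reaching 60%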;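 further: luciferase light reporting Pax8 driven TPO promoter activity; plate controls were median of neutral control wells for no effect and mitoxantrone controls for full effect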
EWS-Fli block: blocks EWS/Fli oncoprotein-driven transcription. A673 NR0B1-luciferase reporter, viability-normalised. inhibition, % at 12.6 µM. hit rate 0.67% among 350,000;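 active means mean inhibition of at least 50% after viability correction, with every replicate also passing that limit; inconclusive means mean reaches 50% but only one of two replicates passes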;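 further: firefly luciferase signal divided by Alamar Blue viability fluorescence both relative to DMSO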
MITF TRPM1 inh: MITF TRPM1 promoter inhibition in SK-MEL-5 cells; hit rate 0.83% among 330,000; SK-MEL-5 TRPM1 promoter luciferase, 24 h; inhibition, % at 12.5 µM;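 active means mean inhibition across replicates of 60% or more, whatever share of single replicates reaches that level; inconclusive means some that reach 60%, reason not given; inactive means mean inhibition across replicates below 60%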
PGC1a acetyl inh: lowers PGC1a acetylation signal in U2OS cells. inhibition, % at 15.6 µM. hit rate 0.17% among 350,000. AlphaScreen anti-acetyl-lysine; with virally co-expressed GCN5 acetyltransferase;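 active means every replicate shows inhibition of at least 40%; inconclusive means mean inhibition at least 40% but some replicate below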;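 further: 0% = neutral control wells and 100% = positive control wells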
LMP1 NFkB inh: Epstein-Barr LMP1 NF-kappaB reporter inhibition; AID 504558; inhibition, % at 12.5 µM; LMP1-induced NF-kappaB luciferase reporter cells, luminescence; hit rate 0.69% among 350,000; in the data active means inhibition above about 41%; inconclusive means no clear call, values can overlap the other calls;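 further: 0% = neutral control wells and 100% = reference inhibitor control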
An asterisk follows results filed as active.

How did O=C(Cc1ccccc1)N/N=C/c1ccc([N+](=O)[O-])s1 do in these assays?
MITF TRPM1 inh: 68*; LMP1 NFkB inh: -3

Results for COc1ccc(NC(=O)Nc2ccc3c(c2)CC(=O)N([C@H](C)CO)C[C@H](C)[C@@H](CN(C)Cc2ccc(Oc4ccccc4)cc2)O3)cc1 ?
LGR2 inh: 17; PAX8 reporter: 69*; EWS-Fli block: 5; PGC1a acetyl inh: -10

How did CN1CCC(NC(=O)c2cccc(Oc3ccccc3)c2)CC1 do in these assays?
LGR2 inh: 1; EWS-Fli block: 7; MITF TRPM1 inh: -1; LMP1 NFkB inh: 2

Results for CCCCNC(=O)c1ccc(CS(=O)(=O)c2ccccc2OC)o1 ?
LGR2 inh: -3; PAX8 reporter: 15; EWS-Fli block: 2; MITF TRPM1 inh: -4; PGC1a acetyl inh: 44*; LMP1 NFkB inh: -5

Results for COc1ccc(C2NCCc3c2[nH]c2ccccc32)cc1COc1ccc(F)cc1 (configuration not stated) ?
PAX8 reporter: 22; EWS-Fli block: 78*; MITF TRPM1 inh: 22; LMP1 NFkB inh: -10

What do the screens show for `CC1(C)CSC(=NCc2ccccc2)N1C(=O)c1cccc([N+](=O)[O-])c1`?
LGR2 inh: -23; PAX8 reporter: 69*; EWS-Fli block: -22; MITF TRPM1 inh: -10; LMP1 NFkB inh: -3

Results for C[C@@H]1CCCCO[C@H](CN(C)Cc2ccc(C(F)(F)F)cc2)[C@H](C)CN([C@H](C)CO)C(=O)c2cc(NC(=O)Cc3ccccc3)ccc2O1 ?
LGR2 inh: 23; PAX8 reporter: 83*; EWS-Fli block: 16; PGC1a acetyl inh: inconclusive

How did O=C(Nc1ccccc1)Nc1cc(OCC(F)(F)F)cc(OCC(F)(F)F)c1 do in these assays?
LGR2 inh: 30; PAX8 reporter: 95*; EWS-Fli block: 44; MITF TRPM1 inh: 85*; LMP1 NFkB inh: -5

Results for Cc1ccc(S(=O)(=O)N(C)C[C@@H]2OCCCC[C@@H](C)Oc3ccc(NC(=O)CCC(F)(F)F)cc3C(=O)N([C@@H](C)CO)C[C@H]2C)cc1 ?
LGR2 inh: -2; PAX8 reporter: 6; EWS-Fli block: -11; PGC1a acetyl inh: -3

How did Cc1ccc2c(c1)[C@H]1[C@H](CO2)[C@H](c2ccccc2)[C@]2(C)C(=O)Nc3ccc(Cl)cc3C(=O)N12 do in these assays?
PAX8 reporter: 13; EWS-Fli block: 8; MITF TRPM1 inh: 16; LMP1 NFkB inh: -10

How did Cc1ccccc1CS(=O)(=O)c1ncc(Cl)c(C(=O)Nc2ccc(F)cc2)n1 do in these assays?
LGR2 inh: 22; PAX8 reporter: 30; EWS-Fli block: 56*; MITF TRPM1 inh: 91*; LMP1 NFkB inh: 52*

How did CCCNC(=O)N1C[C@H](O)COC[C@@H]2O[C@@H](CC(=O)N3CCOCC3)CC[C@H]21 do in these assays?
LGR2 inh: 5; PAX8 reporter: -9; EWS-Fli block: -4; PGC1a acetyl inh: -6

How did Cc1ccc(S(=O)(=O)N2CCCCC2CCNC(=O)C(=O)NCc2ccncc2)cc1 (configuration not stated) do in these assays?
LGR2 inh: -4; PAX8 reporter: 76*; EWS-Fli block: 3; MITF TRPM1 inh: 35; LMP1 NFkB inh: 4

How did Cc1ccc(C2(c3ccccc3)NC(=O)N(CC(=O)NCc3ccccc3)C2=O)cc1C (configuration not stated) do in these assays?
LGR2 inh: -5; PAX8 reporter: 34; EWS-Fli block: -73; MITF TRPM1 inh: 12; PGC1a acetyl inh: -11; LMP1 NFkB inh: 70*

What do the screens show for `C[C@@H]1CCCCO[C@@H](CN(C)C(=O)c2ccncc2)[C@H](C)CN([C@H](C)CO)C(=O)c2cc(NS(=O)(=O)c3ccc(Cl)cc3)ccc2O1`?
LGR2 inh: 0; PAX8 reporter: -9; EWS-Fli block: 2; PGC1a acetyl inh: -14

How did CCN1CCN(C2=C(NS(=O)(=O)c3ccc(C)cc3)C(=O)c3ccccc3C2=O)CC1 do in these assays?
LGR2 inh: -1; PAX8 reporter: 20; MITF TRPM1 inh: 70*; PGC1a acetyl inh: -9; LMP1 NFkB inh: -16

Results for COc1ccc(S(=O)(=O)N(C)C[C@@H]2OCCCC[C@@H](C)Oc3ccc(NC(=O)CCCN(C)C)cc3C(=O)N([C@@H](C)CO)C[C@H]2C)cc1 ?
LGR2 inh: 7; PAX8 reporter: -15; EWS-Fli block: -10; PGC1a acetyl inh: 6

How did COc1ccc2oc(C(=O)N3CCc4ccccc43)c(C)c2c1 do in these assays?
LGR2 inh: 59*; PAX8 reporter: -72; MITF TRPM1 inh: -26; LMP1 NFkB inh: 37

Results for COc1ccccc1CN(C)C[C@@H]1OCc2ccccc2-c2c(n(C)c3ccccc23)C(=O)N([C@@H](C)CO)C[C@@H]1C ?
LGR2 inh: -12; PAX8 reporter: 4; EWS-Fli block: -2; PGC1a acetyl inh: 6

Results for C[C@H]1CN([C@@H](C)CO)C(=O)c2cccc(NC(=O)c3ccncc3)c2O[C@@H]1CN(C)Cc1ccc(Oc2ccccc2)cc1 ?
PAX8 reporter: 25; EWS-Fli block: 4; PGC1a acetyl inh: -13

What do the screens show for `O=C(NCCCN1CCN(c2ccc(F)cc2)CC1)C1CCCN(c2ncnc3c2nc2n3CCCCC2)C1` (configuration not stated)?
LGR2 inh: -5; PAX8 reporter: 16; EWS-Fli block: 27; MITF TRPM1 inh: 15; PGC1a acetyl inh: -9; LMP1 NFkB inh: 9

What do the screens show for `O=C(C[C@@H]1C=C[C@H](NC(=O)c2ccc3c(c2)OCO3)[C@@H](CO)O1)NCc1ccc(Cl)cc1`?
LGR2 inh: 7; PAX8 reporter: -2; EWS-Fli block: 1; PGC1a acetyl inh: -4

What do the screens show for `COc1ccccc1OCC(=O)N/N=C/C=C/c1ccc([N+](=O)[O-])o1`?
LGR2 inh: -15; PAX8 reporter: 42; EWS-Fli block: 13; MITF TRPM1 inh: 76*; PGC1a acetyl inh: 0; LMP1 NFkB inh: -72

Results for C(=C\c1ccco1)/c1ccc2ccccc2n1 ?
LGR2 inh: -43; PAX8 reporter: -104; EWS-Fli block: 49; PGC1a acetyl inh: -2

Results for Cc1cccc(CS(=O)(=O)c2ncc(Cl)c(C(=O)Nc3c(C)cccc3C)n2)c1 ?
LGR2 inh: 17; PAX8 reporter: -13; MITF TRPM1 inh: 19; LMP1 NFkB inh: 11

What do the screens show for `Cc1ccc(/C=N/Nc2ccc(C(=O)O)cc2)o1`?
LGR2 inh: 6; PAX8 reporter: -97; EWS-Fli block: -55; MITF TRPM1 inh: -68; PGC1a acetyl inh: -13; LMP1 NFkB inh: -13

What do the screens show for `O=C(C[C@@H]1C[C@H]2c3cc(NC(=O)NC4CCCCC4)ccc3O[C@H]2[C@H](CO)O1)NCC(F)(F)F`?
LGR2 inh: 14; PAX8 reporter: 3; EWS-Fli block: 3; PGC1a acetyl inh: -14

What do the screens show for `Cc1ccc(N/C=C/C(=O)c2cccs2)cc1C`?
LGR2 inh: 63*; PAX8 reporter: -2; EWS-Fli block: 40; MITF TRPM1 inh: -1; PGC1a acetyl inh: -5; LMP1 NFkB inh: -2

What do the screens show for `CCN(CC)CCOc1ccc2c(c1)C(=NO)c1cc(OCCN(CC)CC)ccc1-2`?
LGR2 inh: 7; MITF TRPM1 inh: 103*; PGC1a acetyl inh: 40; LMP1 NFkB inh: -65

Results for C=CC[C@]12N=C(c3ccc(OCCCO)cc3)O[C@H]1c1ccccc1CN(C(=O)c1ccccc1)C2=O ?
PAX8 reporter: 4; EWS-Fli block: 0
